# Measured values taken from PubChem BioAssay AID602310 (National Center for Advancing Translational Sciences (NCATS), 2012).
# Screen size: about 410,000 compounds; about 310 (0.076%) were called active. Entries that show only a call come without a potency. Inconclusive results (about 2%) are left out. The call rests on the fitted dose curve; in most records, active means well fitted curve in the direction sought with a large enough effect; inconclusive means small, poorly fitted or top-dose-only effect; inactive means flat fitted curve, though single readings scatter. The sample as a whole holds a higher share of actives than the screen did.
# Molecular target: DNA dC->dU-editing enzyme APOBEC-3G (Homo sapiens) (UniProt Q9HC16)
# Test: qHTS for Inhibitors of Vif-A3G Interactions: qHTS; further: nearly all actives have a fitted effect of over 60% in size
# Details: HeLa A3G-eYFP + Vif (tagged APOBEC3G with the HIV-1 protein that degrades it), YFP fluorescence, overnight; series mostly up to 46.1 µM
# Excerpt: The recent discovery and characterization of host restriction factors, which provide a potent defense to invading retroviruses, has provided new targets for antiviral drug development. APOBEC3G (A3G) and APOBEC3F (A3F) are potent cytidine deaminases that block HIV-1 replication; HIV-1 expresses the Vif protein, which counteracts A3G and A3F by binding to them and inducing their proteasomal degradation. The Vif-A3G and Vif-A3F interactions provide two potential targets for development of small molecules which can interfere with the ability of Vif to degrade A3G or A3F. […] To identify inhibitors that can interfere with Vif mediated degradation of A3G and A3F, we have developed Hela cell lines that stably express A3G or A3F tagged with eYFP at the C-terminal end (A3G-eYFP or A3F-eYFP, respectively) and Vif. In the absence of an inhibitor, Vif induces degradation of A3G-eYFP and A3F-eYFP, and the cells are not fluorescent. In the presence of an inhibitor, it is expected that Vif will be unable to degrade A3G-eYFP and/or A3F-eYFP, resulting in an increase in yellow fluorescence. In this assays Vif A3G was screened against the Molecular Library Small Molecule Repository (MLSMR). NIH Chemical Genomics Center [NCGC] NIH Molecular Libraries Probe Centers Network [MLPCN] MLPCN Grant: MH093245 Assay Submitter (PI): Vinay Pathak, National Cancer Institute
# 5 uL of 700 cells/well of A3G-YFP cells are dispensed into black, clear bottom plates. The plates are incubated overnight at 37 deg C. 23 nL of compounds are added by pintool. The plates are incubated overnight at 37 deg C and then read on the TTP Acumen (Ex 488/ Em 500-530).
# Potency means the concentration at half of the fitted maximal effect.
# Sequence of DNA dC->dU-editing enzyme APOBEC-3G (Homo sapiens) (Q9HC16 whole entry, looked up): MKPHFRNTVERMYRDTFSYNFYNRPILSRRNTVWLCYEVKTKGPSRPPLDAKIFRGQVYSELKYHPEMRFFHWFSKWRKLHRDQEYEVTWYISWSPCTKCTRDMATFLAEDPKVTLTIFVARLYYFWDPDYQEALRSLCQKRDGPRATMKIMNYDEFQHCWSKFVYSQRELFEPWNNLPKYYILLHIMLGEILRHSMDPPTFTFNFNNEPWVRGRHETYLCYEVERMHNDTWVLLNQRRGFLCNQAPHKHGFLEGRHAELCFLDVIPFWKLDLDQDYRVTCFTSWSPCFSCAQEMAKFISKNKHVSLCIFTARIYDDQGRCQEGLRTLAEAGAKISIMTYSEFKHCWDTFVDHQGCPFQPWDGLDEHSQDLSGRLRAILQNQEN
row,Structure (SMILES),Potency
1,O=c1[nH]c(=O)n(Cc2ccccc2)c(O)c1/C=N/Nc1c(F)c(F)c(F)c(F)c1F,inactive
2,CCC(=NCCc1ccccc1)c1c(O)n(C2CCCCC2)c(=O)[nH]c1=O,inactive
3,CC/C(=N\NC(=O)c1ccccc1O)c1c(O)n(Cc2ccccc2)c(=O)[nH]c1=O,10 µM (active)
4,ClCCN(CCCl)c1ccc(C=Nc2ccc(/C=C/c3ccnc4ccccc34)cc2)cc1,inactive
